From PubChem BioAssay
Most compounds without a hit are left out; they make up all but 19% or so of the library.
TDP1 cell CPT – DT40-hTDP1 cell growth loss with CPT; Potency, µM (doses to about 46.2 µM), for inactives: at the highest dose activity change, negative = growth inhibition, hits mostly inhibitors; chicken DT40 Tdp1-/-;hTDP1 cells + 20 nM CPT, ATP luminescence, 48 h; hit rate 12% among 420,000; note: potency is the fitted concentration of half-maximal effect; nearly all actives have a fitted effect of over 55% in size
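Cell growth measured by CellTiter-Glo luminescence after a minimum 48 h, 37 C compound exposure with 20 nM CPT in Tdp1-knockout DT40 cells stably expressing hTDP1, seeded 400/well; qHTS titration format.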
Giardia kill – Giardia lamblia killing. activity change, % at 7.66 µM, hits read low. hit rate 0.15% among 340,000. AID 540267. Giardia lamblia trophozoite viability; in the data active = activity change below about -80%; inconclusive = between about -30% and that limit;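 note: parasites exposed to compound for two days anaerobically before the ATP read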
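Viability, read as ATP luminescence: trophozoites at 100 cells/well, compound added, 48 hrs anaerobic at 37 deg C, then 15-30 min room-temperature development before reading.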
DT40 TDP1 no CPT – qHTS for Inhibitors of human tyrosyl-DNA phosphodiesterase 1 (TDP1): qHTS in cells in absence of CPT | DT40 Tdp1-/- hTDP1 cells, no CPT, ATP luminescence, 48 h | Potency, µM (highest dose often 46.2 µM), for inactives: at the highest dose activity change, negative = growth inhibition, most hits filed as inhibitors | hit rate 15% among 420,000 | AID 686978, 2013; note: potency is the fitted concentration of half-maximal effect; nearly all actives have a fitted effect of over 55% in size
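Readout: luminescence from CellTiter-Glo after 30 min in the dark at RT. Cells: DT40 Tdp1-/- with stable hTDP1, 400/well. Exposure: compounds alone, ≥48 hr, 37 °C.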
ELG1 DNA repair – ELG1-dependent DNA repair inhibition. AID 504467. Potency, µM (top dose mostly 46.1 µM), for the others: at the top dose activity change, negative = inhibition, usual class: inhibitors. hit rate 2.3% among 330,000. HEK293T ELG1-luciferase reporter, luminescence, 16 h; DNA damage induced by 5-fluorouridine; note: potency is the fitted concentration of half-maximal effect; nearly all actives have a fitted effect of over 55% in size
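In this reporter screen, reduction of luminescence relative to DMSO vehicle indicated activity. Compounds and 5-fluorouridine were added together to 2,000 cells per well, incubated for 16 hr at 37 °C, then developed with ONE-Glo.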
TDP1 block – blocks human tyrosyl-DNA phosphodiesterase 1; recombinant TDP1, AlphaScreen DNA substrate cleavage; hit rate 0.28% among 350,000; Potency, µM (series often up to 130 µM), without a hit: at the highest dose activity change, negative = inhibition, most hits filed as inhibitors; Q9NUW8; AID 485290; note: potency is the fitted concentration of half-maximal effect; nearly all actives have a fitted effect of over 40% in size
Target sequence (Q9NUW8 whole entry, looked up): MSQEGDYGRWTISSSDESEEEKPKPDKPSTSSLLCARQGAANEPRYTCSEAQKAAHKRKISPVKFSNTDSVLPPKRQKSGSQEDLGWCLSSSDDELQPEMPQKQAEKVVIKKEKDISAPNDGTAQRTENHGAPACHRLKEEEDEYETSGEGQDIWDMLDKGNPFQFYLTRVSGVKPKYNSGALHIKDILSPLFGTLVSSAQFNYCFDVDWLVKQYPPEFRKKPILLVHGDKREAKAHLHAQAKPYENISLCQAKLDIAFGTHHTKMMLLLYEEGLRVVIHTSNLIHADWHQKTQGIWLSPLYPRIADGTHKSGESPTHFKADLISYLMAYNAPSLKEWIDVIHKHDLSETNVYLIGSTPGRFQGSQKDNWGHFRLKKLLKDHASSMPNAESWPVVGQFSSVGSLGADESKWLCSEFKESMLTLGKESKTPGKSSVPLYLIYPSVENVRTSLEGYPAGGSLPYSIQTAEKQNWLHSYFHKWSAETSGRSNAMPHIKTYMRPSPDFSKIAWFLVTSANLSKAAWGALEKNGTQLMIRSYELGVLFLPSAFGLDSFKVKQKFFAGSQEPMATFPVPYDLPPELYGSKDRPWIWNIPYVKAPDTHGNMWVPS
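E. coli-derived human Tdp1, 1 nM final. Cpd preinc 15 min RT; substrate 15 nM final, 5 min RT; AS bead mix 10 ug/ml final, 10 min RT. Signal loss = tyrosine-FITC cleavage. No-enzyme wells = max signal.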
IL-1B inflam inh – inhibitors of inflammasome signaling (IL-1 beta secretion). THP-1 LPS/ATP IL-1B secretion, AlphaLISA, 16 h; stronger effect = lower value. activity change, % at 57.5 µM. hit rate 4.7% among 360,000; in the data active = activity change below about -50%; inconclusive = mostly about -30% to -49%
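THP-1 cells pretreated 1 hr with compounds (up to 57.5 uM final), then stimulated with LPS (250 ng/mL final) plus ATP (1.25 mM final); secreted IL-1B measured by AlphaLISA after 16 hr, decreased signal indicating inhibition.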
* = called active by the depositor; ? = inconclusive; . = not tested or not shown; [ ] = dose if it differs, or a comment. Unless noted, calls come from the whole dose curve; as a rule, active = well fitted curve in the direction sought with a large enough effect; inconclusive = small, poorly fitted or top-dose-only effect, or another doubt; inactive = no such curve, though single readings can be large; an effect the other way counts as inactive or inconclusive. % is set by controls: 0 for no effect and ±100 for the full control effect.

SMILES	TDP1 cell CPT	Giardia kill	DT40 TDP1 no CPT	ELG1 DNA repair	TDP1 block	IL-1B inflam inh
Cc1cc(-c2nn(-c3ccccc3F)cc2CN(C)CC(O)CO)c(C)s1 (stereo unspecified)	-16.8%	-18.0	-25.9%	-23.5%	.	-9.8
CN(C)CCOC1(Cc2ccc(F)cc2)CCC(C(C)(C)C)CC1 (stereo unspecified)	?	-9.2	18.4µM*	.	.	-104.4*
CCNC(=O)C1CCCN(C(=O)C(c2ccccc2)c2ccccc2)CC1 (stereo unspecified)	6.8%	.	-19.1%	.	.	21.2
O=C1CCCC2=C1CC(C(=O)OCc1ccccc1)C(=O)N2Cc1ccccc1 (stereo unspecified)	-15.9%	-2.4	-2.4%	.	.	31.0
O=C(CC1c2ccccc2Oc2ccccc21)Nc1ccccc1C(F)(F)F	-25.9%	-4.0	-27.7%	20.5%	-2.8%	5.4
Cc1ccc(C)c(N2CCN(c3nc4ccccc4n4nnnc34)CC2)c1	?	.	?	.	5.1%	.
CCOc1ccc(CCN2C(=O)C(=O)N([C@@H](Cc3ccc(O)cc3)CN3CCC[C@H]3CN3C(=O)C(=O)NC[C@@H]3Cc3ccc(O)cc3)C[C@@H]2Cc2ccccc2)cc1	?	.	?	.	.	0.0
Cc1ccc(C2=Nc3ccccc3N(CC(=O)NCc3ccccc3Cl)C(=O)C2)cc1C	?	.	20.6µM*	.	4.5%	.
O=C(C1=C[C@H](c2ccc(Br)cc2)C[C@H](OCCCCO)O1)N1CCN(Cc2ccccc2)CC1	23.1µM*	-0.6	?	-2.2%	3.8%	0.0
Cc1ccc2c(=O)[nH]c(Cc3ccccc3C(=O)O)nc2c1	?	-0.9	18.4µM*	?	.	-7.0
CCCCOc1ccc(CNC(=O)c2ccc(NC(=O)N3CCCCc4ccccc43)cc2)cc1	18.4µM*	.	25.9µM*	.	8.4%	.
COc1cccc(N2CCN(C(=O)C3CCCN(c4ncnc5c4nc4n5CCCCC4)C3)CC2)c1 (stereo unspecified)	16.4µM*	55.5	?	3.26µM*	6.8%	-21.4
COc1ccc(S(=O)(=O)NCC2CCCN(Cc3ccccc3C)C2)cc1 (stereo unspecified)	-1.9%	4.6	9.9%	6.7%	1.2%	?
OCC[C@@H]1C[C@H](O)[C@@H](O)[C@]2(OCc3cc(C(F)(F)F)ccc32)O1	-9.7%	.	3.1%	.	.	36.5
CCOC(=O)c1[nH]c2cc(OC)c(OC)cc2c1NC(=O)CCN1CCSCC1	0.3%	12.7	?	8.0%	3.1%	16.6
Cc1cccc(C(=O)Nc2nc(C)c(C(=O)Nc3ccc4c(c3)CCC4)s2)c1	23.1µM*	-10.1	?	?	11.9%	3.4
N=c1c2c(ncn1CCN1CCOCC1)Oc1cc(O)ccc1C2c1ccccc1 (stereo unspecified)	1.2%	9.8	?	-29.4%	5.0%	-75.0*
COCCn1c(SCC(=O)Nc2ccc(Cl)cn2)nnc1-c1ccncc1	-4.5%	-0.4	6.2%	-16.3%	5.3%	23.1
C/C(CC(=O)Nc1ccc(N(C)C)cc1)=N\NC(=O)c1ccc([N+](=O)[O-])cc1Cl	?	-3.0	20.6µM*	3.4%	3.5%	10.7
CN(C(=O)CNC(=O)c1ccc(Br)o1)C1CCCCC1	16.2%	-4.4	-3.6%	?	3.2%	-2.8
COc1ccc(NC(=O)CC(c2ccccc2)c2ccco2)cc1 (stereo unspecified)	?	-5.9	16.4µM*	-14.4%	-5.5%	-4.8
COc1cccc(CNC(=O)CNS(=O)(=O)c2ccc(Br)s2)c1	0.9%	11.7	-3.3%	0.0%	9.4%	-52.5*
CO[C@H]1COC(=O)C/C=C\[C@H](C)[C@@H](OC)COC(=O)[C@@H](C)NC(=O)C/C=C\[C@@H]1C	.	.	.	.	3.7%[21 µM]	.
Cn1cnnc1Sc1ccc(CN2CCOc3ccc(C4=Cc5ccccc5C4)cc3C2)o1	-1.4%[9.04 µM]	.	-29.9%	.	.	.
Cc1ccc(C)c(N2CCN(C(C(=O)NC3CCCC3)C(C)C)CC2)c1 (stereo unspecified)	18.4µM*	.	20.6µM*	.	.	-15.1
SMILES	TDP1 cell CPT	Giardia kill	DT40 TDP1 no CPT	ELG1 DNA repair	TDP1 block	IL-1B inflam inh
CCOC(=O)[C@]12CCCC=C1N(CCC1=CCCCC1)C(=O)[C@H](CC(=O)NCc1cccs1)C2	?	.	20.6µM*	.	.	-2.9
Cn1c2ccsc2c2cnn(Cc3ccccc3F)c(=O)c21	.	.	.	.	-3.4%	.
Cc1ccc(C(=O)NCC(=O)OC(C(=O)Nc2cc(C(F)(F)F)ccc2Cl)c2ccccc2)cc1 (stereo unspecified)	.	.	.	.	-0.9%	.
CN(C)C(=O)NC1CCCCCCC1	.	.	.	.	2.3%	.
OCCCNc1ncnc2sc3c(c12)CCN(Cc1ccccc1)C3	?	24.6	18.4µM*	?	.	2.7
Cc1cccc(-c2nc(CN3CCCC(C(=O)N4CCN(c5cc(Cl)ccc5C)CC4)C3)c(C)o2)c1 (stereo unspecified)	16.4µM*	.	20.6µM*	.	9.2%	.
CCOc1ccc(C(=O)Nc2nc(-c3ccc(Br)cc3)ns2)cc1	?	.	?	.	2.6%	.
O=C(CCCOc1ccc(Cl)cc1Cl)N/N=C/c1ccc(Cl)cc1	?	5.8	23.1µM*	8.9%	-5.3%	?
COc1ccc(CNC(=O)c2noc(C)c2[N+](=O)[O-])cc1	?	4.5	-24.7%	6.7%	-1.1%	6.7
COc1ccc(CCNC(=O)CSc2nnc(Cc3cccn3C)n2C)cc1OC	-14.8%	-10.9	-8.5%	4.7%	4.9%	1.6
COc1ccc(-c2nnc(SCC(=O)N3CCC(C)CC3)o2)cc1	?	.	?	.	-2.5%	.
CC(C)Cn1c([N+](=O)[O-])nc2c1c(=O)[nH]c(=O)n2C	3.26µM*	-4.7	4.61µM*	23.1µM*	0.0%	-97.6*
CCc1ccc(NC2CC(=O)N(CCc3ccc(OC)c(OC)c3)C2=O)cc1 (stereo unspecified)	?	-2.4	23.1µM*	?	2.7%	2.1
Cc1ccc(S(=O)(=O)NCc2ccccc2)cc1C(=O)NCC(C)(C)N1CCOCC1	?	-24.7	?	-8.6%	.	10.0
OC(CON=C1c2ccccc2-c2ccccc21)CN1CCNCC1 (stereo unspecified)	11.6µM*	-6.9	7.31µM*	21.0%	-12.5%	-88.2*
C[C@H](NC(=O)c1nc[nH]c1C(=O)NCCCCCNC(=O)OC(C)(C)C)C(=O)OC(C)(C)C	18.4µM*	-15.8	16.4µM*	5.17µM*	6.4%	2.7
COC(=O)/C=C/CC(C)OS(N)(=O)=O (stereo unspecified)	-1.9%	8.9	11.7%	1.2%	.	27.2
Cc1cc(Cl)ccc1OCCCC(=O)NO	8.2µM*	-20.5	18.4µM*	?	4.6%	-11.3
COc1cc2cc(CN(CCc3ccccc3C)C(=S)NCCCN(C)C)c(=O)[nH]c2cc1OC	?	31.2	16.4µM*	-23.3%	4.2%	-0.4
